Measured values taken from PubChem BioAssay (NCATS).
Records with an inconclusive call do not appear. The source made the active and inactive calls. Unless noted, the call rests on the fitted dose curve; in most records, active means well fitted curve in the direction sought with a large enough effect; inconclusive means small, poorly fitted or top-dose-only effect, or another doubt; inactive means no such curve, though single readings can be large; an effect the other way counts as inactive or inconclusive.

What was measured:
[1] = Cell Viability - BJ (AID 421; calls by dose curve;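 further: potency means the concentration at half of the fitted maximal effect; cells exposed to compound for 40 hours at 37 °C before readout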); conditions: BJ fibroblast viability, qHTS
Procedure, shortened: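 Cytotoxicity as drop in intracellular ATP (CellTiter-Glo, 20 min RT) after 40 hr compound exposure of BJ fibroblasts at 37 °C. Titrations scaled between DMSO and 100 uM tamoxifen, Hill-fitted for AC50.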

[2] = Cell Viability - Jurkat (AID 426;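 active means dose-dependent loss of cell ATP signal giving a full or clear fitted curve, ranked by lower potency value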;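 further: potency means the concentration at half of the fitted maximal effect; cells exposed to compound for 40 hours at 37 °C before ATP read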); conditions: qHTS
Procedure, shortened: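 Cells of the human T-cell leukemia line Jurkat (E6-1) are seeded at 5000 per well, treated with compound across a concentration range for 40 hours at 37 °C, then lysed with CellTiter-Glo; luminescence reports ATP.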

[3] = Cell Viability - Hek293 (AID 427;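 active means compounds whose dose-response curve shows a full or clear partial loss of cell viability, called from curve shape rather than a numeric limit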;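 further: potency means the concentration at half of the fitted maximal effect; cells exposed to compound for 40 hours at 37 °C before reading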); conditions: qHTS
Procedure, shortened: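 Luminescent ATP content (CellTiter-Glo, 20 min at room temperature) was measured after a 40 hr, 37 °C compound exposure of HEK293 cells. AC50 values came from Hill-equation fits of qHTS concentration-response data normalized to DMSO and 100 uM tamoxifen.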

[4] = Cell Viability - HepG2 (AID 433; calls by dose curve;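 further: potency means the concentration at half of the fitted maximal effect; potency for ATP loss meaning cytotoxicity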); conditions: qHTS
Procedure, shortened: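 HepG2 hepatocellular carcinoma cells (1500/well) were treated with compounds for 40 h at 37 °C in complete medium; intracellular ATP was read by CellTiter-Glo luminescence. Data were normalized to DMSO and 100 uM tamoxifen, and AC50 came from Hill fits.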

[5] = Cell Viability - MRC5 (AID 434; calls by dose curve;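 further: potency means the concentration at half of the fitted maximal effect; potency reflects cytotoxicity seen as loss of intracellular ATP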); conditions: MRC5 lung fibroblast viability, qHTS
Procedure, shortened: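 AC50 values come from Hill-equation fits of intracellular ATP loss, measured by CellTiter-Glo luminescence. Normal lung fibroblasts (MRC5) had 40 hr compound treatment at 37 C, normalized between DMSO and 100 uM tamoxifen.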

[6] = molecular target: Mitogen-activated protein kinase 10 (Mus musculus) (UniProt Q61831); test: JNK3 AlphaScreen Assay (AID 530; active means well fitted curve in either direction with a large enough effect, not every such curve was filed as active;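 further: kinase came from lysate of stimulated human HepG2 cells; signal reports phosphorylation of biotinylated GST-cJun 1-79 at Ser73 with 10 µM ATP; on the % scale 0 is the no-effect control and ±100 the full control effect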); conditions: JNK3 lysate, c-Jun phosphorylation; series mostly up to 57.1 µM
Procedure, shortened: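 qHTS titrations with 15 min compound pre-incubation before adding ATP (10 uM final). Read-out: AlphaScreen of Ser73-phosphorylated biotin-GST-cJun using HepG2 lysate JNK3 activated by IL-1β and TNFα.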

[7] = Cell Viability - N2a (AID 540); conditions: N2a mouse neuroblastoma cell viability; at 92.2 µM (top of the series);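 further: plate controls were DMSO alone for no effect and tamoxifen control for full effect; nearly all actives have a fitted effect of over 45% in size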
Procedure, shortened: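 Cytotoxicity was scored as loss of cellular ATP in N2a cells, a mouse neuroblastoma line. Compounds are applied in a qHTS concentration series for 40 hr at 37 °C.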

[8] = Cell Viability - NIH 3T3 (AID 541); conditions: NIH 3T3 cell viability, qHTS; at 92.2 µM (top of the series);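 further: plate controls were DMSO alone for no effect and tamoxifen positive control for full effect; nearly all actives have a fitted effect of over 25% in size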
Procedure, shortened: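 Cells seeded at 1000/well, rested 5 hr at 37 °C, then dosed and incubated 40 hr at 37 °C. CellTiter-Glo added, 20 min room temperature, luminescence read. AC50 by Hill fit.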

[9] = Cell Viability - H-4-II-E (AID 543); conditions: H-4-II-E rat hepatoma viability; series mostly up to 92.2 µM; further: on the % scale 0 is the no-effect control and ±100 the full control effect; nearly all actives have a fitted effect of over 35% in size
Procedure, shortened: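 Cells seeded at 1500 per well and rested 5 hr; compounds added; 40 hr incubation at 37 °C; CellTiter-Glo added, 20 min at room temperature; luminescence read. Hill-equation fits gave AC50.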

[10] = Cell Viability - SH-SY5Y (AID 544); conditions: SH-SY5Y neuroblastoma cell viability; series mostly up to 92.2 µM; further: nearly all actives have a fitted effect of over 55% in size
Procedure, shortened: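 Cells were plated at 1500 per well and allowed 5 hr at 37 °C. Compounds were added across a concentration range and incubated 40 hr at 37 °C. CellTiter-Glo was added for 20 min at room temperature before luminescence reading.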

[11] = Cell Viability - Renal Proximal Tubule (AID 545); conditions: renal proximal tubule cells viability; series mostly up to 91.7 µM; further: nearly all actives have a fitted effect of over 40% in size
Procedure, shortened: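 Primary rat renal proximal tubule cells (1000/well) were treated with compounds for 40 hr at 37 °C in complete medium. Intracellular ATP was measured by CellTiter-Glo luminescence, and AC50 values came from Hill-equation fits of concentration-response data.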

[12] = Cell Viability - Mesenchymal (AID 546); conditions: mesenchymal cells viability, qHTS; series mostly up to 91.7 µM;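 further: cells exposed to compound for 40 hours before reading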
Procedure, shortened: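 CellTiter-Glo luminescence (intracellular ATP, 20 min room temperature) after 40 hr compound exposure at 37 °C of 1000 glomerulus-derived human kidney mesenchymal cells/well; AC50 values obtained by fitting qHTS concentration-response data to the Hill equation.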

[13] = Cellular Toxicity (caspase-3) HepG2 (AID 654); conditions: HepG2 caspase-3 activation, luminescence, 0% = DMSO only, 100% = tamoxifen; series mostly up to 92.2 µM;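 further: cells exposed to compound for 16 hours before reading; 0% = DMSO alone and 100% = caspase signal from 100 µM tamoxifen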
Procedure, shortened: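 Caspase 3/7 activation in HepG2 is measured as rising luminescence after a 16 hr treatment at 37 °C. Values are scaled between DMSO basal and 100 uM tamoxifen, and AC50 is fitted with the Hill equation.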

[14] = Cellular Toxicity (caspase-3) Jurkat (AID 655); conditions: Jurkat caspase-3 activation, luminescence, DMSO = 0%, tamoxifen = 100%; series mostly up to 92.2 µM;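 further: cells exposed to compound for 16 h at 37 °C before reading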
Procedure, shortened: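 Jurkat cells (5000/well) in complete medium were treated with compounds for 16 hr at 37 °C, then Caspase-Glo 3/7 luminescence was read after 20 min at room temperature. Data normalized to DMSO (basal) and 100 uM tamoxifen (100%); AC50 from Hill fit.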

[15] = Cellular Toxicity (caspase-3) HUV-EC-C (AID 656); conditions: HUV-EC-C cells, caspase-3 activation (apoptosis), vehicle = 0, 100 µM tamoxifen = 100%; series mostly up to 92.2 µM
Procedure, shortened: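 HUV-EC-C endothelial cells, 1000/well, were pre-incubated 5 hr at 37°C, then exposed to compounds for 16 hr at 37°C. Caspase-Glo 3/7 luminescence was read after 20 min at room temperature. AC50 came from Hill fits, normalized to DMSO and 100 uM tamoxifen.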

[16] = Cellular Toxicity (caspase-3) SHSY5Y (AID 657); conditions: SH-SY5Y caspase-3 activation, DMSO zero, 10 µM staurosporine = 100%; series mostly up to 91.7 µM
Procedure, shortened: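 SH-SY5Y human neuroblastoma cells (1500/well) were treated with compounds for 16 h at 37 °C, then Caspase-Glo 3/7 luminescence was read after 1 h at room temperature. Data normalized to DMSO and 10 uM staurosporine; AC50 from Hill fits.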

[17] = Cellular Toxicity (caspase-3) BJ (AID 658); conditions: BJ fibroblasts, luminescence, normalized: DMSO 0%, staurosporine 100%; series mostly up to 91.7 µM
Procedure, shortened: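 Caspase-Glo 3/7 luminescence, read 1 hr after reagent at room temperature, in normal BJ fibroblasts exposed 16 hours at 37 °C. AC50 values from Hill-equation concentration-response, scaled between DMSO basal and 10 uM staurosporine as 100%.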

[18] = Cellular Toxicity (caspase-3) MRC-5 (AID 659); conditions: MRC-5 cells, luminescence, normalized: DMSO 0%, 10 µM staurosporine 100%; series mostly up to 91.7 µM
Procedure, shortened: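 Luminescent Caspase-Glo 3/7 read-out (1 h, room temperature) after a 16 h, 37 °C compound exposure of MRC-5 lung fibroblasts at 1500 cells/well. Concentration-response AC50 from Hill equation; 0% DMSO, 100% 10 uM staurosporine.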

[19] = Cellular Toxicity (caspase-3) Mesangial (AID 660); conditions: mesangial cells, normalized: DMSO 0%, 100 µM tamoxifen 100%; series mostly up to 91.7 µM;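 further: combined caspase 3 and 7 activity read by Caspase-Glo luminescence; cells exposed to compound for 16 h before the caspase read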
Procedure, shortened: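 Seed cells derived from normal human renal glomeruli, incubate 5 h, add compounds across concentrations and incubate 16 h at 37 °C. Caspase 3/7 activation is then quantified by luciferase light, with AC50 derived by Hill modeling.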

[20] = Cellular Toxicity (caspase-3) SK-N-SH (AID 661); conditions: SK-N-SH caspase-3 activation, qHTS, DMSO as zero, staurosporine as full; series mostly up to 91.7 µM
Procedure, shortened: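 Cells were seeded and incubated 5 hr at 37 °C, dosed with compound over a concentration range for 16 hr, then given Caspase-Glo 3/7 reagent for 1 hr at room temperature before luminescence reading.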

[21] = Cellular Toxicity (caspase-3) H-4-II-E (AID 663); conditions: H-4-II-E rat hepatoma, scaled: DMSO 0%, 100 µM tamoxifen 100%; series mostly up to 92.2 µM;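 further: cells exposed to compound for 16 hr before readout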
Procedure, shortened: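 Caspase 3/7 activation measured by luminescent aminoluciferin substrate cleavage after 16 hr compound treatment of H-4-II-E cells in complete medium. Increase normalized between DMSO (basal) and 100 uM tamoxifen (100%); Hill-equation AC50 from concentration-response.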

[22] = Cellular Toxicity (caspase-3) Hek293 (AID 664); conditions: HEK293 caspase-3 activation, DMSO = 0%, 100 µM tamoxifen = 100%; series mostly up to 92.2 µM;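 further: cells exposed to compound for 16 h at 37 °C before readout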
Procedure, shortened: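 qHTS, HEK293 (human embryonic kidney), 16 h cpd exposure in complete medium. Caspase-3/7 activation = luminescence increase; normalized to DMSO/100 uM tamoxifen; Hill-fit AC50.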

CCOC(=O)c1ccccc1N
inactive: Potency [1] > 92 µM | Potency [2] > 92 µM | Potency [3] > 92 µM | Potency [4] > 92 µM | Potency [5] > 92 µM | outcome [6] | activity change, negative = cytotoxicity [7] 3.3% | activity change, negative = cytotoxicity [8] -0.518% | outcome [9] | outcome [10] | outcome [11] | outcome [12] | outcome [13] | outcome [14] | outcome [15] | outcome [16] | outcome [17] | outcome [18] | outcome [19] | outcome [20] | outcome [21] | outcome [22]
